Experimental data published in PubChem BioAssay.

These compounds were tested on Chordin-like protein 2 (CHRDL2) (assay: CHRDL2 small-molecule binders, primary screen, biochemical, small-molecule microarray, 635 nm fluorescence (AID 1126;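 also: printed compound slides probed with Chrdl2 protein at 4 µg/mL for 1 h at 4 C; score merges 667 nm emission intensity with signal to noise over three replicate slides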)). Conditions: small-molecule microarray binding, fluorescence 635 nm; higher = more signal.

| Structure (SMILES) | composite z-score |
| --- | --- |
| COCCCNC(=O)[C@@]1(Sc2ccc(C)cc2)CC(=O)N(C2CCCCC2)[C@@H]1c1ccc(CO)cc1I | 0.818 |
| [N-]=[N+]=NCc1ccccc1C[C@]1(C(=O)O)COC(c2ccc(OCCCO)cc2)=N1 | -2.26 |
| COC(=O)[C@@]1(Cc2ccc(OC)cc2)[C@H]2c3cc(C(=O)N(C)C)n(Cc4ccsc4Br)c3C[C@H]2CN1C(=O)c1ccccc1 | -0.0018 |
| CCCCC(=C=CC[C@@H](O)c1ccc(OCCO)cc1)C[C@@H](O)c1ccccn1 | 0.102 |
| O=C1NC(=O)C2C1C=CC(C(O)c1cccc(O)c1)N2Nc1ccc(Cl)cc1Cl (stereo not given) | -0.474 |
| [N-]=[N+]=NCc1ccccc1C[C@]1(C(=O)NCc2ccccc2)N=C(c2ccc(OCCCO)cc2)O[C@H]1c1ccccc1CN=[N+]=[N-] | -0.324 |
| O=C1O[C@H](c2ccccc2)[C@H](c2ccccc2)N2[C@H]1[C@@H](C(=O)N1CCN(c3ncccn3)CC1)[C@]1(C(=O)Nc3ccccc31)[C@H]2c1ccc(O)cc1 | -0.0771 |
| COC(=O)[C@@]1(Cc2ccc(F)cc2)[C@H]2c3cc(C(=O)N4CCCC4)n(CCO)c3C[C@H]2CN1C(=O)c1ccccc1 | -1.04 |
| O=C1NC(=O)C2C1C=CC(C(O)c1ccc(F)cc1)N2Nc1ccccn1 (stereo not given) | 0.317 |
| CC[C@H](C)C(=O)O[C@H]1CC[C@]2(C)C3=C(CCC2C1(C)C)[C@]1(C)CC[C@H]([C@H](C)CCCC(C)C)[C@@]1(C)CC3 (stereo not given in full) | 0.367 |
| CCCC[C@H]1OB(O)C[C@H]2C1=C(COC)C[C@H]1C(=O)C=CC(=O)[C@H]12 | 0.676 |
| CCCCCCCCCCC(O)C1C=CC2C(=O)N(C)C(=O)C2N1N1CCCCC1 (stereo not given) | -2.31 |
| C=CC[C@]1(C(=O)NCCCOC)N=C(c2ccc(OCCCO)cc2)O[C@H]1c1ccccc1 | -1.08 |
| CC1CC/C=C\[C@H]2OC34C=CCN(c5ccc(Cl)cc5)C(=O)[C@H]3N(CCCO)C(=O)[C@]4(C)C2C(=O)O1 (stereo not given in full) | -1.39 |
| C=C(CC1([C@@H](NP(=O)(c2ccccc2)c2ccccc2)[C@H]2C[C@@H]2CCN(C(=O)OCC)S(=O)(=O)c2ccc(C)cc2)CC1)c1ccccc1 | -0.845 |
| COCC1=C([C@H](O)CCc2ccccc2)[C@H](CO)n2c(=O)n(-c3ccccc3)c(=O)n2C1 | 0.319 |
| COC(=O)c1ccc([C@H](NC(=O)c2ccccc2)[C@]2(C)C[C@H]2C2CCCCC2)cc1 | -0.941 |
| COCCOC(=O)N1C(=O)[C@@]2(c3cc(C#CC4=CCCCC4)ccc31)[C@H](c1ccccc1OCCO)N1[C@H](c3ccccc3)[C@H](c3ccccc3)OC(=O)[C@H]1[C@@H]2C(N)=O | 0.492 |

| Structure (SMILES) | composite z-score |
| --- | --- |
| C=CCC(OC(C)=O)[C@@H]1[C@@H](N(Cc2cc3ccccc3o2)C(=O)Cc2ccc(OC)cc2)c2cc(OCCCO)ccc2N1C(=O)Cc1ccc2ccccc2c1 (stereo not given in full) | -0.563 |
| COc1ccc([Si](C)(C)[C@H]2[C@H](CCO)O[C@@]3(C(=O)N(Cc4ccccc4)c4ccc(N(C=O)c5ccccc5)cc43)[C@@H]2C)cc1 | -0.0384 |
| CC(C)CNC(=O)[C@@H]1c2ccccc2C(=O)N(Cc2ccccc2Cl)[C@H]1c1ccc(CO)cc1 | -0.686 |
| CCCCNC(=O)c1ccc(C#C[Si](C)(C)C)c(OC(C)=O)c1 | 0.782 |
| COc1cc2c(cc1O)C(c1ccc(CN3CCCC3)cc1)N(Cc1cccc(OC(F)(F)F)c1)CC2 (stereo not given) | 0.73 |
| C=CCOC(=O)[C@H]1[C@@H]2C(=O)O[C@@H](c3ccccc3)[C@@H](c3ccccc3)N2[C@@H](c2ccc(OCCOC(=O)[C@H]3C[C@H]4C(=O)NCC(=O)N4[C@H]3c3ccc(O)cc3)cc2)[C@]12C(=O)Nc1ccc(I)cc12 | 0.677 |
| NC(=O)N1C(=O)C2C(C1=O)C1C=C(CCCO)C2C(c2ccc(CN3CCCC3)cc2)N1Cc1cccc(OC(F)(F)F)c1 (stereo not given) | 0.681 |
| C=C(CCCC)C(=O)CC[C@H](OC(C)=O)c1ccccc1OCCO | 0.544 |
| C=CCC(OC(C)=O)[C@@H]1[C@@H](N(Cc2cccc3ccccc23)C(=O)c2ccc(-c3ccccc3)cc2)c2cc(OCCCO)ccc2N1C(=O)c1ccc2ccccc2n1 (stereo not given in full) | 0.41 |
| COC(=O)[C@@]1(Cc2ccccc2)[C@@H]2[C@@H](CC(=O)[C@H]2CC(=O)C(=O)N(C)C)CN1C(=O)c1ccccc1 | -0.641 |
| COCCOC(=O)N1C(=O)[C@@]2(c3cc(C#Cc4ccc(OC)cc4)ccc31)[C@H](C(=O)Nc1nc3ccccc3s1)[C@H]1C(=O)O[C@H](c3ccccc3)[C@H](c3ccccc3)N1[C@@H]2c1ccccc1OCCO | 0.649 |
| CCc1cccc(NC(=O)O[C@H]2[C@H](OC(=O)Nc3ccc4c(c3)OCO4)[C@H](OC(=O)Nc3ccc4c(c3)OCO4)[C@@H](OC)O[C@@H]2CO)c1 | -0.0095 |
| C=C(COC)/C(=C/C[C@H](OC(=O)c1ccncc1)c1cccc(OCCO)c1)c1cnc2ccccc2c1 | 1.23 |
| COCCn1c(C(=O)N2CCCC2)cc2c1C[C@H]1CN(C(=O)c3ccccc3)[C@@](Cc3ccccc3)(C(=O)OC)[C@@H]21 | -0.133 |
| O=C1C2C=CC(C(O)C(c3ccccc3)c3ccccc3)N(Nc3ccccc3)C2C(=O)N1c1ccccc1 (stereo not given) | -0.236 |
| Cc1ccc(S(=O)(=O)N2[C@@H](c3ccccc3)C(C(=O)O)=CC[C@H]2c2ccc(C#N)cc2)cc1 | -0.425 |
| C=CCC(OC(C)=O)[C@@H]1[C@@H](N(Cc2cc3ccccc3o2)C(=O)c2ccc(-c3ccccc3)cc2)c2cc(OCCCO)ccc2N1C(=O)c1ccc2ccccc2n1 (stereo not given in full) | 0.163 |
